Test results published in the supplement of paper PMC6607015.
Counter-ions that a name gives are not always drawn.

system: HeLa MZ; assay: LBPA endosome anti-LBPA integrated intensity (sum per cell), Z-score; higher = more LBPA staining; details: compound concentration in added solution (µM; 5 µl added to 20 µl cells): 10; 18 h
How it was run: (§1)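 The data are Z-scores, normalised in AcuityXpress, of integrated LBPA or filipin intensity in each cell, either whole-cell or restricted to LBPA endosomes. HeLa MZ or A431 cells, 3,500 per well in 20 µl, were seeded onto 5 µl of 10 µM compound solution in duplicate 384-well plates and incubated 18 h. Fixed cells were stained and imaged, with intensities extracted by MetaXpress segmentation.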

Row | SMILES | LBPA endosome anti-LBPA integrated intensity (z-score)
1 | COc1ccc(C(=O)c2ccccc2O)c(O)c1 [Dioxybenzone] | 0.711
2 | CN(C)[C@@H]1C(O)=C(C(N)=O)C(=O)[C@@]2(O)C(O)=C3C(=O)c4c(O)cccc4[C@@](C)(O)[C@H]3[C@H](O)[C@@H]12 [Oxytetracycline dihydrate] | -0.93
3 | CCCCOc1ccc(C(=O)CCN2CCCCC2)cc1 [Dyclonine hydrochloride] | 0.215
4 | C1CCC(C(CC2CCCCN2)C2CCCCC2)CC1 (stereo unspecified) [Perhexiline maleate] | -0.192
5 | CCC(Cc1c(I)cc(I)c(N)c1I)C(=O)O (stereo unspecified) [Iopanoic acid] | -0.571
6 | CN(C)CCOC(=O)C(c1ccccc1)C1(O)CCCC1 (stereo unspecified) [Cyclopentolate hydrochloride] | 0.664
7 | COc1ccccc1OCC(O)COC(N)=O (stereo unspecified) [Methocarbamol] | -0.641
8 | O=C(O)c1cc(-c2ccc(F)cc2F)ccc1O [Diflunisal] | -0.139
9 | CC(C)(C)CC(C)(C)c1ccc(OCCOCC[N+](C)(C)Cc2ccccc2)cc1 [Benzethonium chloride] | 1.55
10 | CN(N=O)C(=O)N[C@@H](C=O)[C@@H](O)[C@H](O)[C@H](O)CO [Streptozotocin] | -0.52
11 | Fc1ccc([C@@H]2CCNC[C@H]2COc2ccc3c(c2)OCO3)cc1 [Paroxetine Hydrochloride] | 0.516
12 | C=C(NC(=O)C(=C)NC(=O)c1csc(C2=N[C@@H]3c4csc(n4)[C@H]4NC(=O)c5csc(n5)[C@H]([C@](C)(O)[C@@H](C)O)NC(=O)[C@H]5CSC(=N5)/C(=C/C)NC(=O)[C@H]([C@@H](C)O)NC(=O)c5csc(n5)[C@]3(CC2)NC(=O)[C@H](C)NC(=O)C(=C)NC(=O)[C@H](C)NC(=O)[C@H]([C@@H](C)CC)N[C@@H]2C=Cc3c([C@H](C)O)cc(nc3[C@H]2O)C(=O)O[C@@H]4C)n1)C(N)=O [Thiostrepton] | -0.253
13 | CC(NCCC(c1ccccc1)c1ccccc1)c1ccccc1 (stereo unspecified) [Fendiline hydrochloride] | 1.29
14 | Cc1cc(-c2ccccc2)nnc1NCCN1CCOCC1 [Minaprine dihydrochloride] | -0.183
15 | O=C1NCCN1CCN1CCC(c2cn(-c3ccc(F)cc3)c3ccc(Cl)cc23)CC1 [Sertindole] | 0.384

system: A431; assay: whole-cell filipin (free cholesterol) integrated intensity, Z-score; higher = more cholesterol staining; details: compound concentration in added solution (µM; 5 µl added to 20 µl cells): 10; 18 h
How it was run: as §1

Row | SMILES | whole-cell filipin (z-score)
16 | C[C@@H]1NC(=O)NC1=O [Methylhydantoin-5-(L)] | -0.263
17 | C[C@@](Cc1ccc(O)c(O)c1)(NN)C(=O)O [Carbidopa] | -0.771
18 | C[C@]12C[C@H](O)[C@H]3[C@@H](CCC4=CC(=O)CC[C@@]43C)[C@@H]1CC[C@@H]2C(=O)CO [Corticosterone] | -0.492
19 | Cc1scc2c1N(C(=O)CN1CCN(C)CC1)c1ccccc1NC2=O [Telenzepine dihydrochloride] | -0.931
20 | Cc1nnc(SCC2=C(C(=O)O)N3C(=O)[C@@H](NC(=O)Cn4cnnn4)[C@H]3SC2)s1 [Cefazolin sodium salt] | -0.424
21 | COc1nc(C)nc(Cl)c1NC1=NCCN1 [Moxonidine] | -0.0575
22 | Nc1ccc(S(=O)(=O)c2ccc(N)cc2)cc1 [Dapsone] | -0.45
23 | CCCCOc1ccc(OCCCN2CCOCC2)cc1 [Pramoxine hydrochloride] | 0.443
24 | CN(Cc1cnc2nc(N)nc(N)c2n1)c1ccc(C(=O)N[C@@H](CCC(=O)O)C(=O)O)cc1 [Methotrexate] | 0.354
25 | COc1cc(NS(=O)(=O)c2ccc(N)cc2)ncn1 [Sulfamonomethoxine] | -0.452
26 | CN1C(C(=O)Nc2ccccn2)=C(O)c2sccc2S1(=O)=O [Tenoxicam] | -0.432
27 | COC(=O)Nc1nc2cc(C(=O)c3ccc(F)cc3)ccc2[nH]1 [Flubendazol] | -0.303
28 | CCOC1O[C@H]([C@@H](COCc2ccccc2)OCc2ccccc2)[C@H](OCc2ccccc2)[C@H]1O (stereo partly specified) [Tribenoside] | 0.649
29 | COc1cc([C@@H]2c3cc4c(cc3[C@@H](O[C@@H]3O[C@@H]5CO[C@@H](C)O[C@H]5[C@H](O)[C@H]3O)[C@H]3COC(=O)[C@H]23)OCO4)cc(OC)c1O [Etoposide] | 2.27
30 | COc1ccc(C(=O)c2ccccc2O)c(O)c1 [Dioxybenzone] | -0.27
31 | CN(C)[C@@H]1C(O)=C(C(N)=O)C(=O)[C@@]2(O)C(O)=C3C(=O)c4c(O)cccc4[C@@](C)(O)[C@H]3[C@H](O)[C@@H]12 [Oxytetracycline dihydrate] | -0.872

Row | SMILES | whole-cell filipin (z-score)
32 | O=C(CCCCCCC(=O)Nc1ccccc1)NO [Vorinostat] | 1.83
33 | COC(=O)Nc1nc2cc([S+]([O-])c3ccccc3)ccc2[nH]1 (stereo unspecified) [Oxfendazol] | -0.236
34 | CN1C(C)(C)CCCC1(C)C [Pempidine tartrate] | -0.191
35 | CCCCOc1ccc(C(=O)CCN2CCCCC2)cc1 [Dyclonine hydrochloride] | 0.502
36 | CCC(Cc1c(I)cc(I)c(N)c1I)C(=O)O (stereo unspecified) [Iopanoic acid] | -0.348
37 | CN(C)CCOC(=O)C(c1ccccc1)C1(O)CCCC1 (stereo unspecified) [Cyclopentolate hydrochloride] | 0.119
38 | COc1ccccc1OCC(O)COC(N)=O (stereo unspecified) [Methocarbamol] | -0.741
39 | O=c1[nH]cc(F)c(=O)[nH]1 [5-fluorouracil] | 0.716
40 | CCN(CC)CCNc1ccc(CO)c2sc3ccccc3c(=O)c12 [Hycanthone] | 2.31
41 | O=C(O)c1cc(-c2ccc(F)cc2F)ccc1O [Diflunisal] | -0.11
42 | CN(N=O)C(=O)N[C@@H](C=O)[C@@H](O)[C@H](O)[C@H](O)CO [Streptozotocin] | -0.71
43 | Nc1nc2n[nH]nc2c(=O)[nH]1 [Azaguanine-8] | -1.15
44 | CCCC1C(=O)N2C(N(C)C)=Nc3ccc(C)cc3N2C1=O (stereo unspecified) [Azapropazone] | 0.0445
45 | CC(CN(C)C)CN1c2ccccc2Sc2ccccc21 (stereo unspecified) [Trimeprazine tartrate] | 1.36
46 | Cc1cc(-c2ccccc2)nnc1NCCN1CCOCC1 [Minaprine dihydrochloride] | -0.925
